ChEMBL document CHEMBL2218924, “A broad activity screen in support of a chemogenomic map for kinase signalling research and drug discovery” (Biochem J, 2013)

Legend:
[1] = target: T1, Ephrin type-A receptor 3 (Homo sapiens) (UniProt P29320); conditions: at 10 µM
T1 sequence (whole entry): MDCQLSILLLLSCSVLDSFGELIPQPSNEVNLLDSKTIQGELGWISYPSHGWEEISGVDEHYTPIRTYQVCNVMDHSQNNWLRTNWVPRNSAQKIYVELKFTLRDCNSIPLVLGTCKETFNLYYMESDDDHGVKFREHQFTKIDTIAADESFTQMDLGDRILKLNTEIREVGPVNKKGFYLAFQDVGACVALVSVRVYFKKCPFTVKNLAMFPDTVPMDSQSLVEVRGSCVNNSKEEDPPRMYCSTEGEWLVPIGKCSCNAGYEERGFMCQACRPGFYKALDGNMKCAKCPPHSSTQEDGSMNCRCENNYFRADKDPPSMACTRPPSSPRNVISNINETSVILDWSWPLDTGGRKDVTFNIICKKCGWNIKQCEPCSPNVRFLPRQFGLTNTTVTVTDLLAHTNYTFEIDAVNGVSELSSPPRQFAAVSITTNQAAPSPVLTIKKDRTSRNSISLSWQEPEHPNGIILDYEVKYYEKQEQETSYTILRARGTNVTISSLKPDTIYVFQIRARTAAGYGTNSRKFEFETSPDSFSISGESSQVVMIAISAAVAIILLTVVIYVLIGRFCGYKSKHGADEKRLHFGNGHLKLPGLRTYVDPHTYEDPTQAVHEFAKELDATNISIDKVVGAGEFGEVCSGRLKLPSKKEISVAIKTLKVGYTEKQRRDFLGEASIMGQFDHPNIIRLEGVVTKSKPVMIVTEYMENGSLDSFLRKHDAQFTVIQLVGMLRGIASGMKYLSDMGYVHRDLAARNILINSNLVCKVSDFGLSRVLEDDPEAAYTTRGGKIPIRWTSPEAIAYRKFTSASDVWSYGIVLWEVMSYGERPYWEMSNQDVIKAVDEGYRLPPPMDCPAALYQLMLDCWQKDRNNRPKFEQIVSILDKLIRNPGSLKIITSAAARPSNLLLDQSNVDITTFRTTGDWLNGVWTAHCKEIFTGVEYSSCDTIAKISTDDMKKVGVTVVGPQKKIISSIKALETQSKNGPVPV

[2] = target: Ephrin type-A receptor 4 (Homo sapiens) (UniProt P54764); conditions: at 1 µM
Sequence of Ephrin type-A receptor 4 (Homo sapiens) (P54764 whole entry): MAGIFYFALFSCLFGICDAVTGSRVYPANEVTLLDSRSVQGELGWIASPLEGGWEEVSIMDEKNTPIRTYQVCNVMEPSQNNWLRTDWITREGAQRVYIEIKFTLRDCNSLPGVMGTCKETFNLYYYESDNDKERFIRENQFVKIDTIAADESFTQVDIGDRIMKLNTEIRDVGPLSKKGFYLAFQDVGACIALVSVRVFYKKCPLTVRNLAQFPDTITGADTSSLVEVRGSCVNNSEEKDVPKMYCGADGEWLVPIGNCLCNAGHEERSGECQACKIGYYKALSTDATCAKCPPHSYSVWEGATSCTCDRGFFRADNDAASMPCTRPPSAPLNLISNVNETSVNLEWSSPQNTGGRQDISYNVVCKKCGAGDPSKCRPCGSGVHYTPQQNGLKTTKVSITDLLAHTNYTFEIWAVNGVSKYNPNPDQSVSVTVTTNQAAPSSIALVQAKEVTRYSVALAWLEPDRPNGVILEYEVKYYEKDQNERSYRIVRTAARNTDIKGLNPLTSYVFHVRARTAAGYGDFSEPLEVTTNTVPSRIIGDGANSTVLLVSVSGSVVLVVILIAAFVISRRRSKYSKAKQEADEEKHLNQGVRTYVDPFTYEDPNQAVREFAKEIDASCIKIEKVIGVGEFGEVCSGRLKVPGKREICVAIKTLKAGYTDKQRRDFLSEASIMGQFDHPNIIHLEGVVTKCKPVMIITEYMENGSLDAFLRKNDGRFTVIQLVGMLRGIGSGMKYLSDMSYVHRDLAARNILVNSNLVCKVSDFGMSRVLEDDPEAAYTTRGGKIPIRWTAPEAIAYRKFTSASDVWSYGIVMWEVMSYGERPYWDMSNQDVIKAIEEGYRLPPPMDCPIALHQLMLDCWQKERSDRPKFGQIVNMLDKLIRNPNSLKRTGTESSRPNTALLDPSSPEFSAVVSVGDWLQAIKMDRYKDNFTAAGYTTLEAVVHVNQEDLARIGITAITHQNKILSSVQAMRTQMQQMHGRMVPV

[3] = target: Ephrin type-A receptor 4 (Homo sapiens) (UniProt P54764); conditions: at 10 µM
[4] = target: Ephrin type-A receptor 5 (Homo sapiens) (UniProt P54756); conditions: at 1 µM
Sequence of Ephrin type-A receptor 5 (Homo sapiens) (P54756 whole entry): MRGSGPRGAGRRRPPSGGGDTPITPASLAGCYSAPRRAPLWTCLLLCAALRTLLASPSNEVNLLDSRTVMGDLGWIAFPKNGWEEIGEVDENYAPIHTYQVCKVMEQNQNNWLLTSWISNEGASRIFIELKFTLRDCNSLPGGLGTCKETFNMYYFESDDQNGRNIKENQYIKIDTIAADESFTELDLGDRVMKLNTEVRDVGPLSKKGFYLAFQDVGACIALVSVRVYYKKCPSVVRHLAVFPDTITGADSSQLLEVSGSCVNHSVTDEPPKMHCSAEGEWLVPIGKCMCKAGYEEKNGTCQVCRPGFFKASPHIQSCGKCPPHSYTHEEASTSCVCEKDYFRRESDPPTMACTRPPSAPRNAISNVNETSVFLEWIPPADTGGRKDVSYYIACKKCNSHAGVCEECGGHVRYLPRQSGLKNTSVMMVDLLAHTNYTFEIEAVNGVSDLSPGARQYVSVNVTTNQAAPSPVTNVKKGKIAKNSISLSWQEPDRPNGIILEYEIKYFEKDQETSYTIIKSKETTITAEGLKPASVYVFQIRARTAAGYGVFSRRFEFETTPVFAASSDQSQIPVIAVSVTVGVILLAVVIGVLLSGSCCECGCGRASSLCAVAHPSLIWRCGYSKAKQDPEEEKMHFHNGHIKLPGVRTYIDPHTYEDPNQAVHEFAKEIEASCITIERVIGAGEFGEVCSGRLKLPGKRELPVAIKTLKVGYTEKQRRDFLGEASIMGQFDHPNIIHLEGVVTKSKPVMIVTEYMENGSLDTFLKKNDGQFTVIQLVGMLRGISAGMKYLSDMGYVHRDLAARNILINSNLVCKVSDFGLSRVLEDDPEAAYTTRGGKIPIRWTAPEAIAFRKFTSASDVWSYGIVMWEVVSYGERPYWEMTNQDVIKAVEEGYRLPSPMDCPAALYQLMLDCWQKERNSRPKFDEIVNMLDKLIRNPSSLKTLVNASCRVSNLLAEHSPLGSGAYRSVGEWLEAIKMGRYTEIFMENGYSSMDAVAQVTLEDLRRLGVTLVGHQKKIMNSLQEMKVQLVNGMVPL

[5] = target: Ephrin type-A receptor 5 (Homo sapiens) (UniProt P54756); conditions: at 10 µM
[6] = target: Ephrin type-A receptor 7 (Homo sapiens) (UniProt Q15375); conditions: at 1 µM
Sequence of Ephrin type-A receptor 7 (Homo sapiens) (Q15375 28-998 limits assumed): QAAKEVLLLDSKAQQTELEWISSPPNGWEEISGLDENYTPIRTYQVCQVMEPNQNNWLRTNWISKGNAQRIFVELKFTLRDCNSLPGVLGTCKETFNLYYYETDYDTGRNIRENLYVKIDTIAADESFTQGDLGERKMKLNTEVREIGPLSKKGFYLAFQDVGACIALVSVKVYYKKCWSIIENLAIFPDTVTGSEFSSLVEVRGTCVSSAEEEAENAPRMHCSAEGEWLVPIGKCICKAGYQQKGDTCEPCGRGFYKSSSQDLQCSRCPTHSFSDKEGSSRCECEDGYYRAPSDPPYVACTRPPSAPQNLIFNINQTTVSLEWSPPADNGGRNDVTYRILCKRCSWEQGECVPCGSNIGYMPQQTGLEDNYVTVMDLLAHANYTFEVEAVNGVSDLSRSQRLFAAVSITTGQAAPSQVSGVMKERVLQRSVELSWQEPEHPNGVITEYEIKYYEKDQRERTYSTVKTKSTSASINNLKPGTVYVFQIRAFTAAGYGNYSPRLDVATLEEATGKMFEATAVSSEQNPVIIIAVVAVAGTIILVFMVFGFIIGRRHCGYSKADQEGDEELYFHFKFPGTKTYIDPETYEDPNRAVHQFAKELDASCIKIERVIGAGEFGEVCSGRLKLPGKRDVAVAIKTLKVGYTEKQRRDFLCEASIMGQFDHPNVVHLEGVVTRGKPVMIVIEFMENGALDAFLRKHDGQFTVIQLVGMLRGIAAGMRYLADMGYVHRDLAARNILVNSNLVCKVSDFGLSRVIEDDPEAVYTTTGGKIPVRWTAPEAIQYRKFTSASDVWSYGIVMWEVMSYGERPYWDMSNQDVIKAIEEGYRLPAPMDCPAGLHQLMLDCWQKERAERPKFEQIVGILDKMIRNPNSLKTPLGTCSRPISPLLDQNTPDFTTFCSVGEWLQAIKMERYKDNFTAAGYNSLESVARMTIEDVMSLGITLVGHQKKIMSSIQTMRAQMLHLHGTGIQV

[7] = target: Ephrin type-A receptor 7 (Homo sapiens) (UniProt Q15375); conditions: at 10 µM
[8] = target: T2, Ephrin type-A receptor 8 (Homo sapiens) (UniProt P29322); conditions: at 1 µM
T2 sequence (whole entry): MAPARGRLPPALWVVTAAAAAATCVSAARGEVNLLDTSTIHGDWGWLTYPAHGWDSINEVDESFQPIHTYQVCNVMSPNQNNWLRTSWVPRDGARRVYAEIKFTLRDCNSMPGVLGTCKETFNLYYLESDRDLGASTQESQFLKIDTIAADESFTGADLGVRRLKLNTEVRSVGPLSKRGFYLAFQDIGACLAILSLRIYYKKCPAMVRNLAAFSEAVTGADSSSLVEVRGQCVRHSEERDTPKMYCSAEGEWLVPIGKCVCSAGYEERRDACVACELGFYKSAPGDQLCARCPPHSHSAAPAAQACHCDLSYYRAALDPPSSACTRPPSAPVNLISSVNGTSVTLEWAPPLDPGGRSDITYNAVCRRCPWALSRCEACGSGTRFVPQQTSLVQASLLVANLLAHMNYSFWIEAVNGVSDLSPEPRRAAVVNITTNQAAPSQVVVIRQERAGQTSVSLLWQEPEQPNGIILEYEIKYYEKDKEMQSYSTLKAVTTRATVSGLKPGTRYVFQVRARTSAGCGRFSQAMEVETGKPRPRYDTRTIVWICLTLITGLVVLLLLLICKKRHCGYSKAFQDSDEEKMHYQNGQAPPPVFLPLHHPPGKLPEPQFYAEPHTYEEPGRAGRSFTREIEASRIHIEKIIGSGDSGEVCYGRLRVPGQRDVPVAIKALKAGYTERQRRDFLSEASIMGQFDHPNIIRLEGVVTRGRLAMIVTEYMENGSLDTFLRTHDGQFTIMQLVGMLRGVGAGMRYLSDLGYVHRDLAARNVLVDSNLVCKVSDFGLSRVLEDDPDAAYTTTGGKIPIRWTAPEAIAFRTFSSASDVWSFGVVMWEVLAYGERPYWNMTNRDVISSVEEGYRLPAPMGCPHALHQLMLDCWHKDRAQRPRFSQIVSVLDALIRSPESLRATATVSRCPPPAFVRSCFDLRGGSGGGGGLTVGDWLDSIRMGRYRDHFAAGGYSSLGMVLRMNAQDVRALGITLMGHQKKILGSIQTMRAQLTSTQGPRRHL

[9] = target: T2, Ephrin type-A receptor 8 (Homo sapiens); conditions: at 10 µM
[10] = target: T3, Ephrin type-B receptor 1 (Homo sapiens) (UniProt P54762); conditions: at 1 µM
T3 sequence (whole entry): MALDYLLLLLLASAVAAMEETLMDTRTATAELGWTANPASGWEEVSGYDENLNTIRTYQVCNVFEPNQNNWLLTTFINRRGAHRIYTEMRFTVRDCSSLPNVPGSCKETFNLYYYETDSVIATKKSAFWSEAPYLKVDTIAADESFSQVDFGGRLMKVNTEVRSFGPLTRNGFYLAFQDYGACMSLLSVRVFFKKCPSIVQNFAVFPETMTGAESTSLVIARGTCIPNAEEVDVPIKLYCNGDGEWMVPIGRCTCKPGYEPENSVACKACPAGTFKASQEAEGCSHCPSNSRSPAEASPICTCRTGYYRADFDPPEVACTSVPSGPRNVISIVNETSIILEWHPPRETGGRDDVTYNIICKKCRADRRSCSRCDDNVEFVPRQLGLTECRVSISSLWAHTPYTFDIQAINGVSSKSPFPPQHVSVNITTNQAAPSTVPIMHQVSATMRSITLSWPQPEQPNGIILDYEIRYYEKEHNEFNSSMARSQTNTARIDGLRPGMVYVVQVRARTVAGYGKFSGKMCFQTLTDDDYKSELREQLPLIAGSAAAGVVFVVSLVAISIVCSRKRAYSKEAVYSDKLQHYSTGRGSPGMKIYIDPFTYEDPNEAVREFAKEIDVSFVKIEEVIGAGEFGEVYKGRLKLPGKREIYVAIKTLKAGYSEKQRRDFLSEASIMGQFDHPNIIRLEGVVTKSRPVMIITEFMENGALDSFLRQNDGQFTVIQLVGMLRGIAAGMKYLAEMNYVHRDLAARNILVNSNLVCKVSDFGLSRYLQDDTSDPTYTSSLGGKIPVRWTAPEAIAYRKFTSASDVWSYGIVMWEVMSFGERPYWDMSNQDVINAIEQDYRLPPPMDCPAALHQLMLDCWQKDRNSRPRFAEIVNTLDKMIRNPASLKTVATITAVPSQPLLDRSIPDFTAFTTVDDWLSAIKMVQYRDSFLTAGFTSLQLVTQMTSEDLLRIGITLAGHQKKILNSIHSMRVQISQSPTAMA

[11] = target: T3, Ephrin type-B receptor 1 (Homo sapiens); conditions: at 10 µM
[12] = target: T4, Ephrin type-B receptor 2 (Homo sapiens) (UniProt P29323); conditions: at 1 µM
T4 sequence (whole entry): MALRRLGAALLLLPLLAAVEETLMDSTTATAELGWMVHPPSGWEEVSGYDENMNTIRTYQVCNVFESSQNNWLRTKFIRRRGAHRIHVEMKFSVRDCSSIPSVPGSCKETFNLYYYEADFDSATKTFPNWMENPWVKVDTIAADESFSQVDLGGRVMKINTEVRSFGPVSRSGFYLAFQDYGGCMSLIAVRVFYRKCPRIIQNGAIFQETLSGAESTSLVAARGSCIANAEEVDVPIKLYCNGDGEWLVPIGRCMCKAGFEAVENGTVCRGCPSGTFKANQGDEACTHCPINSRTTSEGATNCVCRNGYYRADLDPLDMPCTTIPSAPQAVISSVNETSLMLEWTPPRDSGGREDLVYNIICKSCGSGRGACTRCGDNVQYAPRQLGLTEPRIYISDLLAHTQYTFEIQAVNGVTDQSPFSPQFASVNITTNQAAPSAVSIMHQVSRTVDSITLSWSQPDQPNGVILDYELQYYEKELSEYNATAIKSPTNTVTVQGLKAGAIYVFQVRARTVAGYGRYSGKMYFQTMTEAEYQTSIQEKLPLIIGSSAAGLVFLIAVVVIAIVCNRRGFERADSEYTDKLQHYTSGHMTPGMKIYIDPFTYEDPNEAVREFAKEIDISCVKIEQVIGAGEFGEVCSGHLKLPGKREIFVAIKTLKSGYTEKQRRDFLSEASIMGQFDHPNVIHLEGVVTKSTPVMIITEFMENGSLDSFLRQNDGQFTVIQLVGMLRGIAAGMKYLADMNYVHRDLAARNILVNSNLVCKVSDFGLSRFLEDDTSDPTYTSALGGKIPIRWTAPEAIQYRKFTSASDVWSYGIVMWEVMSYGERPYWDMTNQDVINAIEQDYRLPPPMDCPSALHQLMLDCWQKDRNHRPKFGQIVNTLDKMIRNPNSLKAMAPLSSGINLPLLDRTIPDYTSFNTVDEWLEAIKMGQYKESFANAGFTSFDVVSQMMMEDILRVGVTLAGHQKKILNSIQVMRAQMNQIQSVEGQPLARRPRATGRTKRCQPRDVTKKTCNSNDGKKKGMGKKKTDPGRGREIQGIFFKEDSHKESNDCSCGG

[13] = target: T4, Ephrin type-B receptor 2 (Homo sapiens); conditions: at 10 µM
[14] = target: T5, Ephrin type-B receptor 4 (Homo sapiens) (UniProt P54760); conditions: at 1 µM
T5 sequence (whole entry): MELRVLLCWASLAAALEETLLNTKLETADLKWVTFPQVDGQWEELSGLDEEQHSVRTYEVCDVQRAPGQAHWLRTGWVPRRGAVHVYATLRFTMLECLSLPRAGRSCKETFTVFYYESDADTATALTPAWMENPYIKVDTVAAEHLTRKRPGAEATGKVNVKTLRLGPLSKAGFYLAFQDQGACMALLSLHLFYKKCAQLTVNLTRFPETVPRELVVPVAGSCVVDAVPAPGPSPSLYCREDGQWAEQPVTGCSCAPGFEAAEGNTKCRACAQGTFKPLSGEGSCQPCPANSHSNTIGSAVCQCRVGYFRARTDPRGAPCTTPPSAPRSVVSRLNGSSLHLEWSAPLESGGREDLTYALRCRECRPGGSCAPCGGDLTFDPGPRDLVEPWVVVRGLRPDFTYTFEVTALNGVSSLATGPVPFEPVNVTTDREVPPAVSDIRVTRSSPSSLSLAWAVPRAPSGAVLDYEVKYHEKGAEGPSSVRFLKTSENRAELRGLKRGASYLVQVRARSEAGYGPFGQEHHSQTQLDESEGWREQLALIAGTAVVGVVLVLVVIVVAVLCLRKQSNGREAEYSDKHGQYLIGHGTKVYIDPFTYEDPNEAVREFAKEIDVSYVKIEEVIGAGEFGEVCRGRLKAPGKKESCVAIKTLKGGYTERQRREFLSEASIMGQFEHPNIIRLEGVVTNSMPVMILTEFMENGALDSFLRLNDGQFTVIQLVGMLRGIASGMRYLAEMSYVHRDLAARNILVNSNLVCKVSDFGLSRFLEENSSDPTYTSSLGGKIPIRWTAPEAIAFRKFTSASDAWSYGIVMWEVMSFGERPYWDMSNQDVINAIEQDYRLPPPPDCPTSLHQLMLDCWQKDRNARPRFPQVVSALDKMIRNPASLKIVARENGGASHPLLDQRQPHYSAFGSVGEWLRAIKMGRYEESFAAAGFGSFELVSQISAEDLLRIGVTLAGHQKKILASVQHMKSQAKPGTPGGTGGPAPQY

[15] = target: T5, Ephrin type-B receptor 4 (Homo sapiens); conditions: at 10 µM
[16] = target: Focal adhesion kinase 1 (Homo sapiens) (UniProt Q05397); conditions: at 1 µM
Sequence of Focal adhesion kinase 1 (Homo sapiens) (Q05397 2-1052 limits assumed): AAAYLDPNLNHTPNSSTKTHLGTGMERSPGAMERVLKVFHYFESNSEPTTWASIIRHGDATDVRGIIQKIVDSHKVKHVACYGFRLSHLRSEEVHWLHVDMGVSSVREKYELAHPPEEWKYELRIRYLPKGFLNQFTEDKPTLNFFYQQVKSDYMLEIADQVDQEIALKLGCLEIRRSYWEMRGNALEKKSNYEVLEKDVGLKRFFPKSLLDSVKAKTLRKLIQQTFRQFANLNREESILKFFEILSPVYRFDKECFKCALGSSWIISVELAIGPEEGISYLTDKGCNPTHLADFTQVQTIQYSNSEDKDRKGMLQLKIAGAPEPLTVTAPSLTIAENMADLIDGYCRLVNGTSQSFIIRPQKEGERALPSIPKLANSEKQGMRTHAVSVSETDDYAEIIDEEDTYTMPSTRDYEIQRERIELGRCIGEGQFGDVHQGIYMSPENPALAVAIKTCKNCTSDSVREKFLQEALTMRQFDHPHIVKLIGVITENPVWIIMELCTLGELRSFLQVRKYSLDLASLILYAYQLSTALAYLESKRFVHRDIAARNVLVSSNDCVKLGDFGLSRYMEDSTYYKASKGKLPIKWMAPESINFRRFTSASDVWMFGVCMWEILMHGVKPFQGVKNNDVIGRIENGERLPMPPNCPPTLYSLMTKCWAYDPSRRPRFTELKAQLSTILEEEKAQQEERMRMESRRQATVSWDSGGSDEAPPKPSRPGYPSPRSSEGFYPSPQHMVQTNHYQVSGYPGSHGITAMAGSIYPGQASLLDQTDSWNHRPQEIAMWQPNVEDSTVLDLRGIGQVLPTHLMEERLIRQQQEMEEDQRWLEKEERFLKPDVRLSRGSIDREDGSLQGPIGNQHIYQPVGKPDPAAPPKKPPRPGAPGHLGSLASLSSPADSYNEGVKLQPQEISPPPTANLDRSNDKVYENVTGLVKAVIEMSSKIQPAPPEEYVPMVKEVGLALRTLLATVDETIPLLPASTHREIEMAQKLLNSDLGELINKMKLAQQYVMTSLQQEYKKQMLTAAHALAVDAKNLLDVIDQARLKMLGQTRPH

## CC(C)[C@H](CO)Nc1nc(Nc2cccc(Cl)c2)c2ncn(C(C)C)c2n1
[1]
  residual activity: 31%
[2]
  residual activity: 95%
[3]
  residual activity: 47%
[4]
  residual activity: 83%
[5]
  residual activity: 14%
[6]
  residual activity: 76%
[7]
  residual activity: 28%
[8]
  residual activity: 85%
[9]
  residual activity: 46%
[10]
  residual activity: 63%
[11]
  residual activity: 15%
[12]
  residual activity: 71%
[13]
  residual activity: 3%
[14]
  residual activity: 37%
[15]
  residual activity: 4%
[16]
  residual activity: 65%
